From PubChem BioAssay (NCI)
Compounds without any hit were thinned out: in the full panel of roughly 83,000, 20% have a hit.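 The endpoint reported here, percent growth, reads 100 for growth as untreated, 0 for no net growth and -100 for all cells dead.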 Active and inactive are the calls of the source. How the source made its calls: active means growth percent below 10; inactive means the rest.

Columns and labels:
Experiment in all cases: NCI-60 one-dose screen, 48 h (100 = growth as untreated, 0 = no growth, -100 = all killed)
Settings in all cases: 10 µM unless noted
SK-MEL-2 melanoma = system: SK-MEL-2 melanoma
EKVX NSCLC = system: EKVX NSCLC
SN12C renal = system: SN12C renal
UO-31 renal = system: UO-31 renal
TK-10 renal = system: TK-10 renal
ACHN renal = system: ACHN renal
CAKI-1 renal = system: CAKI-1 renal
A498 renal = system: A498 renal
CCRF-CEM leukemia = system: CCRF-CEM leukemia
MOLT-4 leukemia = system: MOLT-4 leukemia
SR leukemia = system: SR leukemia
RPMI-8226 leukemia = system: RPMI-8226 leukemia
OVCAR-8 ovarian = system: OVCAR-8 ovarian
OVCAR-5 ovarian = system: OVCAR-5 ovarian
OVCAR-4 ovarian = system: OVCAR-4 ovarian
SK-OV-3 ovarian = system: SK-OV-3 ovarian
IGROV1 ovarian = system: IGROV1 ovarian
OVCAR-3 ovarian = system: OVCAR-3 ovarian
HS 578T breast = system: HS 578T breast
NCI/ADR-RES ovarian = system: NCI/ADR-RES ovarian

Measured: growth

CC(C)(C)n1cc(-c2ccnc(NCCCNS(=O)(=O)c3cccc4ccccc34)c2)c(-c2cccc(O)c2)n1
active: MOLT-4 leukemia 7.2% | SR leukemia -1.59% | RPMI-8226 leukemia -34.8%
inactive: SK-MEL-2 melanoma 30.1% | EKVX NSCLC 42.3% | SN12C renal 36.7% | UO-31 renal 44.8% | TK-10 renal 74.8% | ACHN renal 36.7% | CAKI-1 renal 40.4% | A498 renal 48% | CCRF-CEM leukemia 22.1% | OVCAR-8 ovarian 30.6% | OVCAR-5 ovarian 48.4% | OVCAR-4 ovarian 36.5% | SK-OV-3 ovarian 71.4% | IGROV1 ovarian 41.7% | OVCAR-3 ovarian 43.6% | HS 578T breast 36.6% | NCI/ADR-RES ovarian 36.5%

O=C(CN1CCN(c2cc3c(cc2F)c(=O)c(C(=O)O)cn3C2CC2)CC1)Nc1nc(-c2ccc(Cl)cc2)cs1
inactive: SK-MEL-2 melanoma 21.9% | EKVX NSCLC 35.4% | SN12C renal 15.8% | UO-31 renal 20.2% | TK-10 renal 26.7% | ACHN renal 25.1% | CAKI-1 renal 30.4% | CCRF-CEM leukemia 23.8% | MOLT-4 leukemia 30.5% | SR leukemia 29.3% | OVCAR-8 ovarian 13.2% | OVCAR-5 ovarian 51.7% | OVCAR-4 ovarian 67.7% | SK-OV-3 ovarian 21.1% | IGROV1 ovarian 38.6% | OVCAR-3 ovarian 14.2% | HS 578T breast 32.2% | NCI/ADR-RES ovarian 56.9%
active: A498 renal 4.43% | RPMI-8226 leukemia 1.14%

COc1ccc(CCN2CCCn3c2nc2ccccc2c3=O)cc1
active: A498 renal -3.97% | OVCAR-3 ovarian -4.64%
inactive: SK-MEL-2 melanoma 51.1% | EKVX NSCLC 45.7% | SN12C renal 45% | UO-31 renal 41.1% | TK-10 renal 69.3% | ACHN renal 40.4% | CAKI-1 renal 41.7% | CCRF-CEM leukemia 21.1% | MOLT-4 leukemia 18.5% | SR leukemia 24.8% | RPMI-8226 leukemia 29.9% | OVCAR-8 ovarian 28.8% | OVCAR-5 ovarian 41.6% | OVCAR-4 ovarian 41.9% | SK-OV-3 ovarian 53.7% | IGROV1 ovarian 40.3% | HS 578T breast 38.9% | NCI/ADR-RES ovarian 14.7%

Nc1nc2c(c3ncccc13)C(c1ccc(Cl)c(Cl)c1)Cc1ncccc1-2 (stereo not given)
inactive: SK-MEL-2 melanoma 18.4% | EKVX NSCLC 44.5% | SN12C renal 34.1% | UO-31 renal 36.9% | TK-10 renal 29.5% | ACHN renal 30.2% | CAKI-1 renal 30.9% | RPMI-8226 leukemia 15.8% | OVCAR-8 ovarian 34.2% | OVCAR-5 ovarian 81.3% | OVCAR-4 ovarian 67.6% | SK-OV-3 ovarian 19.7% | IGROV1 ovarian 50.8% | HS 578T breast 31.5%
active: A498 renal -13.5% | CCRF-CEM leukemia 2.45% | MOLT-4 leukemia 5.36% | SR leukemia 0.136% | OVCAR-3 ovarian -8.92% | NCI/ADR-RES ovarian 4%
